Results: PubChem BioAssay AID2736 (Broad Institute, 2010)
The other results are listed elsewhere or left out. Activity calls are given as the source filed them.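 Rule for the calls: active = every replicate shows more than 75% inhibition of signal versus neutral control wells; inconclusive = half to three quarters of replicates exceed 75% inhibition; inactive = fewer than half of replicates exceed 75% inhibition.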

assay: Vibrio harveyi AI-2 signaling luminescence modulation – JMH597 strain, confirmation (AID 2736); details: Vibrio harveyi JMH597 AI-2 quorum sensing luminescence, 9 h; at 7.5 µM; hits give high values; luxN and CqsS knockout, AI-2 only

SMILES	inhibition
CN(Cc1cnccn1)C(=O)c1cc(COc2cccc(C(F)(F)F)c2)on1	97.2% (active)
N/C(=N\OC(=O)CCc1ccccc1)c1cccnc1	93.1% (active)
CC(CNc1ccc([N+](=O)[O-])cc1)NC(=O)c1ccccc1Br (stereo not drawn)	8.81% (inactive)
O=C(/C=C/c1ccc2c(c1)OCO2)NCc1ccc(F)cc1	94.2% (active)
O=C(CCC(=O)c1cccs1)Nc1nc2ccccc2s1	97.8% (active)
O=C(COc1ncnc2ccccc12)NC(=O)NCc1ccccc1	96.5% (active)
CC(C)(C)c1ccc(OC2=CS(=O)(=O)c3ccccc32)cc1	96.6% (active)
O=C1COc2ccc(S(=O)(=O)Nc3ccc(OC(F)(F)F)cc3)cc2N1	99.2% (active)
COC(=O)C1CCN(C(=O)c2ccc3oc(Cc4ccc(Cl)cc4)nc3c2)CC1	96.4% (active)
Cc1cccc(CSc2ccc(-c3cccs3)nn2)c1	96.9% (active)
COc1cccc(NC(=O)NCc2ccc(F)cc2)c1	95.3% (active)
Cc1cc(C(=O)OCC(=O)Nc2ccc(F)c(F)c2)c(C)o1	97.8% (active)
O=C(c1cc(-c2cccc(O)c2)on1)N1CCc2ccccc2C1	94.4% (active)
CCOC(=O)c1nn(-c2cccc(C)c2)cc1C(=O)c1ccccc1	93.5% (active)
Cc1nn(CC(=O)Nc2ccc(F)cc2)c(=O)c2ccccc12	99% (active)
S=C(NCc1ccc(Cl)cc1)NC1CCCCC1	95.5% (active)
Cc1ccccc1NC(=O)CCOc1ccccc1	91.6% (active)

SMILES	inhibition
CCOc1ccc(/C=N/NC(N)=S)cc1	94.3% (active)
O=C(Nc1ccc(F)c(Cl)c1)C1CCN(S(=O)(=O)c2cccnc2)CC1	98.4% (active)
Cc1ccc(NS(=O)(=O)c2ccc3c(c2)NC(=O)CO3)cc1	95% (active)
O=C(COC(=O)C1CCCCC1)Nc1ccc([N+](=O)[O-])cc1	95.3% (active)
Cc1cc(CN(C)C(=O)c2cc(COc3ccc(C)c(C)c3)on2)n[nH]1	97.5% (active)
COC(=O)c1ccc(SCc2ccccc2)nc1	97.3% (active)
O=S(=O)(Nc1cccc(Oc2ccc(Cl)cc2)n1)c1ccc(F)cc1	99.7% (active)
Cc1ccc(Cc2nc(-c3cccc(C)c3)no2)cc1	94.6% (active)
COc1ccc(/C(N)=N/OC(=O)Cc2ccccc2)cc1	96% (active)
Cc1ccccc1C(=O)Nc1ccc(N2CCCCCC2)cc1	94.5% (active)
CC(=O)c1cccc(OCc2cc(C(=O)NC(C)Cc3cccnc3)no2)c1 (stereo not drawn)	95.5% (active)
Cc1ccsc1C(=O)OCC(=O)c1cc2ccccc2o1	96.8% (active)
Cc1ccc(Oc2cnn(-c3ccccc3)c(=O)c2Br)cc1	99.3% (active)
Cc1ccc(NC(=O)C2CC2c2ccccc2)cc1 (stereo not drawn)	94.7% (active)
O=C(/C=C/c1ccc2c(c1)OCCO2)c1ccc(O)cc1	95.7% (active)
O=C(Cn1cnc2ccccc2c1=O)Nc1cccc(S(=O)(=O)N2CCCCC2)c1	88.6% (active)
